# PubChem BioAssay (NCI)
# Where “and” joins values, the source holds several entries; their conditions need not be identical. Identical values can stand only once. This is part of a sample that, as a whole, favours compounds with a hit. Of some 79,000 tested, about 15% had one in any assay. Some compounds were tested as several samples or in several runs, with calls that do not always agree. Calls of active or inactive are those of the source. Cut-off read from the data, not from the text of the source: active = growth inhibition above about 70%; inactive = the rest.
# Assays:
# [1] = NCI Yeast Anticancer Drug Screen. Data for the mec2-1 strain (AID 157); conditions: S. cerevisiae mec2-1 strain, stronger effect = higher value
# Summary of the method: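 Mutant yeast (mec2-1) grown with compound; growth inhibition relative to vehicle control reported.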
# [2] = NCI Yeast Anticancer Drug Screen. Data for the rad14 strain (AID 159);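 note: 0% = growth of vehicle-treated control cultures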; conditions: S. cerevisiae rad14 strain growth inhibition, stronger effect = higher value
# Summary of the method: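 A mutant yeast strain defective in DNA damage repair is treated with compound; inhibition of its growth is scored against untreated, vehicle-exposed cultures.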
# [3] = NCI Yeast Anticancer Drug Screen. Data for the sgs1 mgt1 strain (AID 161);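 note: 0% = growth of cultures given vehicle only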; conditions: S. cerevisiae sgs1 mgt1 strain, stronger effect = higher value
# Summary of the method: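 Yeast cells carrying a defined DNA-repair defect were exposed to test compounds. Growth inhibition was measured relative to vehicle-treated controls.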
# [4] = NCI Yeast Anticancer Drug Screen. Data for the CLN2oe strain (AID 163);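 note: 0% = growth of vehicle-only control cultures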; conditions: S. cerevisiae CLN2oe strain, stronger effect = higher value
# Summary of the method: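 Compounds are applied to yeast harbouring a defined cell-cycle control change; reduced growth compared with vehicle-treated controls gives the value.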
# [5] = NCI Yeast Anticancer Drug Screen. Data for the cln2 rad14 strain (AID 165);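 note: 0% = growth equal to vehicle treated cultures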; conditions: S. cerevisiae cln2 rad14 strain, stronger effect = higher value
# Summary of the method: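 Readout is yeast growth inhibition versus vehicle-treated controls, using a strain with cln2 and rad14 alterations exposed to compound.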
# [6] = NCI Yeast Anticancer Drug Screen. Data for the bub3 strain (AID 167); conditions: S. cerevisiae bub3 mutant strain, stronger effect = higher value
# Summary of the method: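 Steps: expose the mutant yeast strain to compound; grow alongside vehicle-treated cultures; measure growth; express inhibition against the vehicle cultures.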
# [7] = NCI Yeast Anticancer Drug Screen. Data for the wt2 strain (AID 169);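 note: 0% = growth of vehicle-treated yeast cultures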; conditions: S. cerevisiae wt2 strain growth inhibition, stronger effect = higher value
# Summary of the method: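 Against vehicle-treated controls, the growth of yeast exposed to each compound was compared, and the inhibition was recorded.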
# [8] = NCI Yeast Anticancer Drug Screen. Data for the mlh1 strain (AID 171);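 note: 0% = growth of vehicle-treated control cultures of the same strain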; conditions: S. cerevisiae mlh1 strain growth inhibition, stronger effect = higher value
# Summary of the method: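 Measured: yeast growth. Reference: vehicle-treated controls. Organism: strain with a defined alteration affecting DNA damage repair or cell cycle control, treated with compound.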
# [9] = NCI Yeast Anticancer Drug Screen. Data for the sgs1 strain (AID 173);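 note: 0% = growth of vehicle-only control cultures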; conditions: S. cerevisiae sgs1 mutant, stronger effect = higher value
# Summary of the method: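 Each compound was added to cultures of the altered yeast strain. Growth was recorded, and inhibition was derived by comparison with vehicle controls.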
# [10] = NCI Yeast Anticancer Drug Screen. Data for the mlh1 rad18 strain (AID 175); conditions: S. cerevisiae mlh1 rad18 strain growth inhibition, stronger effect = higher value
# Summary of the method: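 Genetically defined yeast (DNA repair-deficient) exposed to compounds; growth inhibition determined relative to vehicle.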
# [11] = NCI Yeast Anticancer Drug Screen. Data for the rad18 strain (AID 177); conditions: S. cerevisiae rad18 mutant growth inhibition, stronger effect = higher value
# Summary of the method: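 Vehicle-treated cultures served as the baseline for scoring compound-induced growth inhibition in DNA-repair-mutant yeast.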
# [12] = NCI Yeast Anticancer Drug Screen. Data for the rad52 strain (AID 147);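 note: 0% = growth of vehicle-treated control cultures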; conditions: S. cerevisiae rad52 mutant growth inhibition, stronger effect = higher value
# Summary of the method: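 The repair-mutant yeast strain was incubated with compounds, then growth was read and inhibition derived relative to vehicle.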
# [13] = NCI Yeast Anticancer Drug Screen. Data for the wt1 strain (AID 149);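 note: 0% = growth of vehicle-treated wt1 cultures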; conditions: S. cerevisiae wt1 strain (SPY 50644) growth inhibition, stronger effect = higher value
# Summary of the method: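 Compounds are added to wt1 yeast cultures. Growth is then measured. Inhibition is expressed relative to vehicle-treated controls.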
# [14] = NCI Yeast Anticancer Drug Screen. Data for the rad50EPP+ strain (AID 151);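 note: 0% = growth of vehicle-treated control cultures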; conditions: S. cerevisiae rad50 mutant strain, stronger effect = higher value
# Summary of the method: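 Vehicle-normalised growth inhibition; rad50EPP+ yeast strain, altered in DNA damage repair, compound-treated.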
# [15] = NCI Yeast Anticancer Drug Screen. Data for the mgt1 strain (AID 153); conditions: S. cerevisiae mgt1 mutant growth inhibition, stronger effect = higher value
# Summary of the method: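 Vehicle-normalized growth inhibition is determined in mgt1 yeast, a strain selected for a defined alteration in DNA repair or cell cycle control.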
# [16] = at 5.0 µM (retest, dose inferred, filed as 0.5)
# [17] = at 50.0 µM (retest, dose inferred, filed as 5.0)
smiles,measurement,setting,value
CCCCCCCCCCCC1N=C(N)NC(CCCO)=C1C(=O)OC (stereo not given),growth inhibition,[1]; at 100.0 µM,99% (active)
same,growth inhibition,[2]; at 1.2 µM,72% (active)
same,growth inhibition,[2]; at 3.7 µM,99% (active)
same,growth inhibition,[2]; at 11.0 µM,99% (active)
same,growth inhibition,[2]; at 33.0 µM,99% (active)
same,growth inhibition,[2]; at 100.0 µM,99% (active)
same,growth inhibition,[3]; [16],65% (inactive)
same,growth inhibition,[3]; [17],99% (active)
same,growth inhibition,[3]; at 50.0 µM,88.4% (active)
same,growth inhibition,[4]; at 1.2 µM,16% (inactive)
same,growth inhibition,[4]; at 3.7 µM,99% (active)
same,growth inhibition,[4]; at 11.0 µM,99% (active)
same,growth inhibition,[4]; at 33.0 µM,99% (active)
same,growth inhibition,[4]; at 100.0 µM,99% (active)
same,growth inhibition,[5]; [16],21% (inactive)
same,growth inhibition,[5]; [17],100% (active)
same,growth inhibition,[5]; at 50.0 µM,90.8% (active)
same,growth inhibition,[6]; at 1.2 µM,11% (inactive)
same,growth inhibition,[6]; at 3.7 µM,99% (active)
same,growth inhibition,[6]; [16],6% (inactive)
same,growth inhibition,[6]; at 11.0 µM,99% (active)
same,growth inhibition,[6]; at 33.0 µM,98% (active)
same,growth inhibition,[6]; [17],99% (active)
same,growth inhibition,[6]; at 50.0 µM,91.5% (active)
same,growth inhibition,[6]; at 100.0 µM,98% (active)
same,growth inhibition,[7]; at 1.2 µM,16% (inactive)
same,growth inhibition,[7]; at 3.7 µM,99% (active)
same,growth inhibition,[7]; at 11.0 µM,99% (active)
same,growth inhibition,[7]; at 33.0 µM,99% (active)
same,growth inhibition,[7]; at 100.0 µM,99% (active)
same,growth inhibition,[8]; at 1.2 µM,6% (inactive)
same,growth inhibition,[8]; at 3.7 µM,99% (active)
same,growth inhibition,[8]; at 11.0 µM,99% (active)
same,growth inhibition,[8]; at 33.0 µM,99% (active)
same,growth inhibition,[8]; at 100.0 µM,98% (active)
same,growth inhibition,[9]; at 1.2 µM,48% (inactive)
same,growth inhibition,[9]; at 3.7 µM,99% (active)
same,growth inhibition,[9]; at 11.0 µM,99% (active)
same,growth inhibition,[9]; at 33.0 µM,99% (active)
same,growth inhibition,[9]; at 100.0 µM,99% (active)
same,growth inhibition,[10]; [16],53% (inactive)
same,growth inhibition,[10]; [17],99% (active)
same,growth inhibition,[10]; at 50.0 µM,85.5% (active)
same,growth inhibition,[11]; at 1.2 µM,67% (inactive)
same,growth inhibition,[11]; at 3.7 µM,99% (active)
same,growth inhibition,[11]; at 11.0 µM,99% (active)
same,growth inhibition,[11]; at 33.0 µM,99% (active)
same,growth inhibition,[11]; at 100.0 µM,98% (active)
c1ccc2[nH]c(-c3cscn3)nc2c1,growth inhibition,[12]; at 1.2 µM,-3% (inactive)
same,growth inhibition,[12]; at 3.7 µM,-3% (inactive)
same,growth inhibition,[12]; at 11.0 µM,-3% (inactive)
same,growth inhibition,[12]; at 33.0 µM,2% (inactive)
same,growth inhibition,[12]; at 100.0 µM,-1% (inactive)
same,growth inhibition,[13]; at 1.2 µM,-1% (inactive)
same,growth inhibition,[13]; at 3.7 µM,-3% (inactive)
same,growth inhibition,[13]; at 11.0 µM,-2% (inactive)
same,growth inhibition,[13]; at 33.0 µM,-5% (inactive)
same,growth inhibition,[13]; at 100.0 µM,-4% (inactive)
same,growth inhibition,[14]; at 1.2 µM,0% (inactive)
same,growth inhibition,[14]; at 3.7 µM,0% (inactive)
same,growth inhibition,[14]; at 11.0 µM,3% (inactive)
same,growth inhibition,[14]; at 33.0 µM,16% (inactive)
same,growth inhibition,[14]; at 100.0 µM,29% (inactive)
same,growth inhibition,[15]; at 1.2 µM,-2% (inactive)
same,growth inhibition,[15]; at 3.7 µM,-2% (inactive)
same,growth inhibition,[15]; at 11.0 µM,-5% (inactive)
same,growth inhibition,[15]; at 33.0 µM,-5% (inactive)
same,growth inhibition,[15]; at 100.0 µM,-7% (inactive)
same,growth inhibition,[1]; at 1.2 µM,-2% (inactive)
same,growth inhibition,[1]; at 3.7 µM,-8% (inactive)
same,growth inhibition,[1]; [16],-12% (inactive)
same,growth inhibition,[1]; at 11.0 µM,-3% (inactive)
same,growth inhibition,[1]; at 33.0 µM,-6% (inactive)
same,growth inhibition,[1]; [17],4% (inactive)
same,growth inhibition,[1]; at 50.0 µM,7.6% (inactive) and 38.2% (inactive)
same,growth inhibition,[1]; at 100.0 µM,-8% (inactive)
same,growth inhibition,[2]; at 1.2 µM,-4% (inactive)
same,growth inhibition,[2]; at 3.7 µM,-5% (inactive)
same,growth inhibition,[2]; at 11.0 µM,-3% (inactive)
same,growth inhibition,[2]; at 33.0 µM,-5% (inactive)
same,growth inhibition,[2]; at 100.0 µM,-2% (inactive)
same,growth inhibition,[4]; at 1.2 µM,-7% (inactive)
same,growth inhibition,[4]; at 3.7 µM,-3% (inactive)
same,growth inhibition,[4]; at 11.0 µM,-7% (inactive)
same,growth inhibition,[4]; at 33.0 µM,-11% (inactive)
same,growth inhibition,[4]; at 100.0 µM,-19% (inactive)
same,growth inhibition,[5]; [16],-25% (inactive)
same,growth inhibition,[5]; [17],-24% (inactive)
same,growth inhibition,[5]; at 50.0 µM,-19.7% (inactive) and 32.1% (inactive)
same,growth inhibition,[6]; at 1.2 µM,6% (inactive)
same,growth inhibition,[6]; at 3.7 µM,8% (inactive)
same,growth inhibition,[6]; [16],5% (inactive)
same,growth inhibition,[6]; at 11.0 µM,12% (inactive)
same,growth inhibition,[6]; at 33.0 µM,36% (inactive)
same,growth inhibition,[6]; [17],56% (inactive)
same,growth inhibition,[6]; at 50.0 µM,33.4% (inactive) and 84.8% (active)
same,growth inhibition,[6]; at 100.0 µM,70% (active)
same,growth inhibition,[7]; at 1.2 µM,-3% (inactive)
same,growth inhibition,[7]; at 3.7 µM,-3% (inactive)
same,growth inhibition,[7]; at 11.0 µM,-6% (inactive)
same,growth inhibition,[7]; at 33.0 µM,-5% (inactive)
same,growth inhibition,[7]; at 100.0 µM,0% (inactive)
same,growth inhibition,[8]; at 1.2 µM,-2% (inactive)
same,growth inhibition,[8]; at 3.7 µM,-2% (inactive)
same,growth inhibition,[8]; at 11.0 µM,-7% (inactive)
same,growth inhibition,[8]; at 33.0 µM,-3% (inactive)
same,growth inhibition,[8]; at 100.0 µM,11% (inactive)
same,growth inhibition,[9]; at 1.2 µM,-1% (inactive)
same,growth inhibition,[9]; at 3.7 µM,-3% (inactive)
same,growth inhibition,[9]; at 11.0 µM,-1% (inactive)
same,growth inhibition,[9]; at 33.0 µM,-3% (inactive)
same,growth inhibition,[9]; at 100.0 µM,-2% (inactive)
same,growth inhibition,[10]; [16],14% (inactive)
same,growth inhibition,[10]; [17],1% (inactive)
same,growth inhibition,[10]; at 50.0 µM,-37% (inactive) and 39.7% (inactive)
same,growth inhibition,[11]; at 1.2 µM,-1% (inactive)
same,growth inhibition,[11]; at 3.7 µM,-3% (inactive)
same,growth inhibition,[11]; at 11.0 µM,-2% (inactive)
same,growth inhibition,[11]; at 33.0 µM,3% (inactive)
same,growth inhibition,[11]; at 100.0 µM,18% (inactive)
